Screens (PubChem BioAssay)
Shown are actives, neighbours in structure and some others; about 2% of the full set was active somewhere.
MCL1 BIM primary: inhibitors of MCL1 binding to BIM-BH3, primary screen, biochemical, fluorescence polarization; GST-MCL1 / FITC-Bim-BH3 fluorescence polarization; inhibition, % at 10.9 µM; 320,000 compounds, 0.68% hits;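 active = inhibition above the mean inhibition of all tested compounds plus 3 SD, set per campaign, cut at about 40% in these data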;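 also: higher means more loss of mP so more displacement of Bim peptide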
Target sequence (Q07820 whole entry, looked up): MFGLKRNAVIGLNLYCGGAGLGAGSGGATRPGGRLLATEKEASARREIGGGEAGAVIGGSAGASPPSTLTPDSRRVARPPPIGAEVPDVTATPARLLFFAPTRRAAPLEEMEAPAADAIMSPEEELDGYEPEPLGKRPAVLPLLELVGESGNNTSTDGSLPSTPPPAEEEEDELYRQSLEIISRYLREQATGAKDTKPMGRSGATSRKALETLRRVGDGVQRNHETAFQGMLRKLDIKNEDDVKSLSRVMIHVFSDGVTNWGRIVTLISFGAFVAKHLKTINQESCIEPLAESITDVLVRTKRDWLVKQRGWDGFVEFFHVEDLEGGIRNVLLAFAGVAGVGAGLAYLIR
Mcl1 Bid PPI: Mcl-1/Bid binding inhibitors, primary screen, biochemical, TR-FRET, 1536-well. Induced myeloid leukemia cell differentiation protein Mcl-1 (Homo sapiens), Q07820. TR-FRET Mcl-1/Bid-Dy647 peptide binding. inhibition, % at 21.7 µM. 220,000 compounds, 0.97% hits;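 active = compounds that cut the binding signal by more than half at the single screening dose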;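 also: His-tagged Mcl-1 with europium anti-His antibody binding Bid BH3 peptide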
Mcl1-Noxa inh: Mcl-1/Noxa binding inhibitors, primary screen, biochemical, TR-FRET, 1536-well. Induced myeloid leukemia cell differentiation protein Mcl-1 (Homo sapiens), Q07820. TR-FRET Mcl-1/Noxa peptide binding, 2 h. inhibition, % at 21.7 µM. 220,000 compounds, 1.5% hits;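 active = compounds that cut the protein-peptide binding signal by more than 50% relative to plate controls in a single-dose test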;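 also: His-tagged Mcl-1 with rhodamine Noxa BH3 peptide and terbium anti-His antibody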
Mcl-1 Bim block: inhibitors of Bim peptide binding to Mcl-1, primary screen, biochemical, bead-based flow cytometry, multiplex; Induced myeloid leukemia cell differentiation protein Mcl-1 (Homo sapiens), Q07820; Bim peptide-Mcl-1 binding; inhibition, % at 10 µM; 190,000 compounds, 0.1% hits; AID 1009, 2008; in the data active = inhibition above about 40%
A number is an active result; - = inactive; . = not tested or not shown.

SMILES | MCL1 BIM primary | Mcl1 Bid PPI | Mcl1-Noxa inh | Mcl-1 Bim block
Cc1cc(C(=O)N/N=C/c2cc(N=Nc3ccccc3)ccc2O)n[nH]1 | - | - | 95 | -
COc1ccc(N)c2c1C(=O)c1ccccc1C2=O | - | - | - | -
Cc1ccc(C(=O)Nc2cccc3ccccc23)cc1 | - | . | . | .
COc1cccc(N/C=C/c2onc(C)c2[N+](=O)[O-])c1 | - | - | 55 | -
C=C1[C@@H](OC(C)=O)CC[C@]2(C)[C@@H]1C[C@@H]1C[C@H](OC(C)=O)C(C)=C([C@@H](OC(C)=O)[C@@H]2OC(C)=O)C1(C)C | - | - | - | .
COc1ccc(NC(=O)CSc2sc3c(O)cc(=O)[nH]c3c2C#N)c(OC)c1 | - | . | . | .
C#CCOCCOCCOCCNc1nc(N2CCN(C(=O)[C@H](Cc3cc4ccccc4[nH]3)n3cc([C@@H](N)C(C)CC)nn3)CC2)nc(N2CCN(C(=O)[C@H](CCCCN)n3cc([C@@H](N)CC(C)C)nn3)CC2)n1 (stereo partly specified) | - | 77.9 | - | -
O=c1cc(-c2ccc([N+](=O)[O-])cc2)nc2cc(-c3ccc(Cl)cc3)[nH]n12 | - | 87 | 97 | -
CC(=O)c1ccc(NC(=O)C(C)Sc2n[nH]c(-c3cccnc3)n2)cc1 (stereo unspecified) | - | . | . | .
COc1cc(/C=C2\SC(=O)N(c3ccc(Cl)cc3)C2=O)cc([N+](=O)[O-])c1O | . | 90 | 76 | -
CCOc1ccc(-n2c(N)c(-c3nc4ccccc4[nH]3)sc2=S)cc1 | - | - | - | -
CC(=O)Nc1ccc(S(=O)(=O)NCc2ccccn2)cc1 | - | 91 | - | -
C=C(C)C(=O)Nc1cccc(C2=NOC3(C2)C[C@H](C(N)=O)N(C(=O)c2ccccc2)C3)c1 (stereo partly specified) | - | - | 60.9 | .
CCN(CC)c1ccc(NC(=O)CSc2ccsc2[N+](=O)[O-])c(C)c1 | - | - | 66.3 | -
CCN(CC)C(=O)c1sc(NC(=O)c2cc(-c3ccc(C)s3)nc3ccccc23)c(C(=O)OC)c1C | - | - | 61 | -
O=C(CN1CCN(c2ccccc2O)CC1)Nc1cc([N+](=O)[O-])ccc1Cl | - | - | 67.3 | -
COc1ccc(-n2c(N)c(-c3nc4ccccc4n3C)sc2=S)cc1 | - | - | 89.3 | -
COc1cc(NC(=O)c2ccccc2)c(OC)cc1NC(C)=O | - | - | - | -
CC(=O)Nc1ccc(-c2csc(NC(=O)C3CC(=O)N(c4ccc5c(c4)OCCO5)C3)n2)cc1 (stereo unspecified) | - | - | 87 | .
Cc1ccc(NC2=C(NC(=O)c3ccccc3)C(=O)c3ccccc3C2=O)cc1Cl | - | - | 86.5 | -
Cc1cc(C2C(C#N)=C(N)OC3=C2C(=O)CCC3)c(C)s1 (stereo unspecified) | - | - | - | -
CCOC(=O)c1nn(-c2ccccc2)c(C#N)c1N | - | - | - | 41
Nc1ccc(NC(=O)c2ccccc2)c2c1C(=O)c1ccccc1C2=O | - | 54 | 66 | -
Cn1cnnc1SCC(=O)Nc1cccc(S(=O)(=O)N2CCCCCC2)c1 | - | - | - | -
Cc1ccc(-n2nc3c(=O)n(CC(=O)NC4CCCCCC4)nc(C)c3c2C)cc1 | - | . | . | .
SMILES | MCL1 BIM primary | Mcl1 Bid PPI | Mcl1-Noxa inh | Mcl-1 Bim block
COc1cc(C2C(C#N)=C(N)OC3=C2C(=O)CCC3)c([N+](=O)[O-])cc1OC (stereo unspecified) | 194 | - | 97 | -
CCc1ccc(OCC(=O)c2c(O)c3ccccc3oc2=O)cc1 | - | - | - | -
COc1ccc2[nH]c(=O)c(CNC3CCCCC3)cc2c1 | - | 70.3 | - | -
COc1ccc(C2C(C#N)=C(N)OC3=C2C(=O)CC(C)(C)C3)cc1OC (stereo unspecified) | - | - | - | -
CCN(CC)c1ccc(NC(=O)c2ccccc2OCC(=O)OC)cc1 | - | - | 81.0 | -
O=C(NNC(=O)c1ccco1)c1cccc(Br)c1 | - | . | . | .
COc1cc(O)cc2cc3c(c(O)c12)C(=O)CC(C)(O)O3 (stereo unspecified) | 43.1 | - | - | .
COc1ccc(N=C2NC(=O)/C(=C/c3ccco3)S2)cc1 | - | - | - | .
O=C(Nc1cccc2cccnc12)C1CCCC1 | - | - | - | -
N#C/C(=C(/O)c1ccc(Cl)c([N+](=O)[O-])c1)c1nc2ccccc2[nH]1 | - | - | 66 | .
CCOC(=O)N1CCC(N2Cc3cccc(C(=O)Nc4ccc(N(CC)CC)cc4C)c3C2=O)CC1 | - | . | . | .
